Source: PubChem BioAssay AID1780 (National Center for Advancing Translational Sciences (NCATS), 2009)
Activity calls are given as the source filed them. Calls come from the whole dose curve; as a rule, active = well fitted curve in the direction sought with a large enough effect; inactive = no such curve, though single readings can be large or run the other way.

The compounds below were run against Pyruvate kinase PKM (Homo sapiens) (UniProt P14618) (assay: Confirmation Concentration-Response Assay for Activators of Human Muscle isoform 1 Pyruvate Kinase). Conditions: purified hPK-M1, Kinase-Glo ATP luminescence, 1 h; series mostly up to 57.5 µM.
Text: Confirmatory assay NIH Chemical Genomics Center [NCGC] Matthew G. Vander Heiden, M.D., Ph.D. [Harvard Medical School, 77 Avenue Louis Pasteur, Boston, MA 02115] NCGC Assay Overview: Human pyruvate kinase […] (hPK-M1) enzyme was supplied as a highly purified (>95% pure) preparation from Harvard Medical School and assayed for its ability to generate ATP from ADP using phosphoenolpyruvate (PEP) as a substrate. ATP generation was detected in a coupled reaction by luciferase-mediated luminescence, an ATP-dependent process. Pyruvate kinase substrates, PEP and ADP, were present in the assay at Km and approximately 10-fold below Km respectively. The enzyme was assayed at an intermediate level of activity to screen for both inhibitors and activators.
NCGC Assay Protocol Summary for M1-isoform: Three uL of substrate mix (at r.t.) in assay buffer (50 mM Imidazole pH7.2, 50 mM KCl, 7 mM MgCl2, 0.01% Tween 20, 0.05% BSA) was dispensed into white solid bottom 1,536 well microtiter plates so that the final concentrations of substrates in the assay were 0.1 mM ADP and 0.5 mM PEP. 23 nL of compound were delivered by a pin tool and 1 uL of enzyme mix (final concentration of 1 nM) in assay buffer (4 degree Celsius) was added. Plates were incubated at room temperature for 1 hour. Two uL of detection mix (Kinase-Glo, Promega; at 4 degree Celsius protected from light) was added and luminescence read by a ViewLux (Perkin Elmer) at 1 second exposure/plate. Data were normalized to the uninhibited (row 31). Additionally, a no enzyme and 5-fold enzyme control was dispensed in row 32, split equally between the two conditions.

Chain of Pyruvate kinase PKM (Homo sapiens) (P14618 whole entry, looked up, canonical isoform): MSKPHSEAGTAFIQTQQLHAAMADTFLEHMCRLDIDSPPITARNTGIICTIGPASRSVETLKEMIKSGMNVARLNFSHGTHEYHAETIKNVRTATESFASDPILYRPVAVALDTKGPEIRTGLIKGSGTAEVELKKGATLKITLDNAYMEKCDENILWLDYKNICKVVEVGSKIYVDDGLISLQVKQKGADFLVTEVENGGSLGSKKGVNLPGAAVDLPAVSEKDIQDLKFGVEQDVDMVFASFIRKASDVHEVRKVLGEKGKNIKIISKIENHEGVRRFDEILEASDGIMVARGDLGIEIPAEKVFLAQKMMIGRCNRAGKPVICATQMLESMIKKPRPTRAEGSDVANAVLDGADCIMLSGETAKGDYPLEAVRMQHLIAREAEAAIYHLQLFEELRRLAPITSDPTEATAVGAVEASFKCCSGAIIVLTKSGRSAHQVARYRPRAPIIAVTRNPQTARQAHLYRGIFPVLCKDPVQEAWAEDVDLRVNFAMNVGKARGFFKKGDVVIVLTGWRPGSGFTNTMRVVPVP

outcome, inactive:
Cn1c2cc([N+](=O)[O-])sc2c2cnn(Cc3ccccc3F)c(=O)c21
C[C@H]1CN(S(=O)(=O)c2ccc3c(c2)OCCO3)CCN1S(=O)(=O)c1c(F)cccc1F
Cc1cc2c(s1)c1cnn(Cc3cccc(F)c3)c(=O)c1n2C
Cn1c2cc(C=O)sc2c2cnn(Cc3ccccc3F)c(=O)c21
Cc1cc2c(s1)c1cnn(Cc3c(F)cccc3F)c(=O)c1n2C
CC(C)c1cc2c(s1)c1cnn(Cc3ccccc3F)c(=O)c1n2C
Cc1cc2c(s1)c1cnn(Cc3ccc(C(F)(F)F)cc3F)c(=O)c1n2C
CC(=O)c1cc2c(s1)c1cnn(Cc3ccccc3F)c(=O)c1n2C
O=S(=O)(NC1CCN(S(=O)(=O)c2c(F)cccc2F)C1)c1ccc2c(c1)OCCO2 (stereo not given)
O=C(c1ccc2c(c1)OCCO2)N1CCN(S(=O)(=O)c2c(F)cccc2F)CC1
O=S(=O)(c1ccc2c(c1)OCCO2)N1CCN(S(=O)(=O)c2ccccn2)CC1
O=S(=O)(NCC1CN(S(=O)(=O)c2ccc3c(c2)OCCO3)C1)c1c(F)cccc1F
Cn1c2cc(S(C)=O)sc2c2cnn(Cc3ccccc3F)c(=O)c21 (stereo not given)
Cc1cc2c(s1)c1cnn(Cc3ccc(Cl)cc3)c(=O)c1n2C
O=S(=O)(NCCCCNS(=O)(=O)c1c(F)cccc1F)c1ccc2c(c1)OCCO2
O=S(=O)(c1ccc2c(c1)OCCO2)N1CCN(S(=O)(=O)c2cc(F)c(F)cc2F)CC1
Cc1ccc(Cn2ncc3c4sc(C)cc4n(C)c3c2=O)c(C)c1
COc1cccc(S(=O)(=O)N2CCN(S(=O)(=O)c3ccc4c(c3)OCCO4)CC2)c1
Cc1cc2c(s1)c1cnn(Cc3ccc(S(C)(=O)=O)cc3)c(=O)c1n2C
Cc1cc2c(s1)c1cnn(Cc3ccc(F)c(F)c3F)c(=O)c1n2C
O=S(=O)(c1cccc(F)c1)N1CCN(S(=O)(=O)c2ccc3c(c2)OCCO3)CC1
O=S(=O)(c1ccc(F)cc1)N1CCN(S(=O)(=O)c2ccc3c(c2)OCCO3)CC1
Cn1ccc2cc(S(=O)(=O)N3CCN(S(=O)(=O)c4c(F)cccc4F)CC3)ccc21
Cc1cc2c(s1)c1cnn(-c3ccccc3)c(=O)c1n2C
CC(O)c1cc2c(s1)c1cnn(Cc3ccccc3F)c(=O)c1n2C (stereo not given)
COC(=O)c1cc2c(s1)c1cnn(Cc3ccccc3F)c(=O)c1n2C
CCCCCn1ncc2c3sc(C)cc3n(C)c2c1=O
Cc1cc2c(s1)c1cnn(Cc3c(F)cccc3Cl)c(=O)c1n2C
O=S(=O)(c1ccc2c(c1)OCO2)N1CCN(S(=O)(=O)c2c(F)cccc2F)CC1
CCn1c2cc(C)sc2c2cnn(Cc3ccccc3F)c(=O)c21
O=S(=O)(c1ccc2c(c1)OCCO2)C1CCN(S(=O)(=O)c2c(F)cccc2F)CC1
CN1CCOc2ccc(S(=O)(=O)N3CCN(S(=O)(=O)c4c(F)cccc4F)CC3)cc21
O=S(=O)(NCCNS(=O)(=O)c1c(F)cccc1F)c1ccc2c(c1)OCCO2
Cc1cc2c(s1)c1cnn(Cc3ccc(F)cc3)c(=O)c1n2C
CC1(C)CCc2cc(S(=O)(=O)N3CCN(S(=O)(=O)c4c(F)cccc4F)CC3)ccc2O1
O=S(=O)(NC1CCN(S(=O)(=O)c2ccc3c(c2)OCCO3)CC1)c1c(F)cccc1F
O=S(=O)(c1ccc2c(c1)OCCO2)N1CCN(S(=O)(=O)c2ccc(F)cc2F)CC1
CCc1cc2c(s1)c1cnn(Cc3ccccc3F)c(=O)c1n2C
O=S(=O)(NCCCNS(=O)(=O)c1c(F)cccc1F)c1ccc2c(c1)OCCO2
Cc1cc2c(s1)c1cnn(Cc3cc(C(F)(F)F)cc(Cl)c3F)c(=O)c1n2C
